{"source": "PubChem BioAssay (NCATS)", "note": "Records with an inconclusive call do not appear. A call without a number means that no potency is given here. Unmarked numbers belong to inactive results. The source made the active and inactive calls. Calls come from the whole dose curve; as a rule, active = well fitted inhibition curve with a large enough effect; inconclusive = small, poorly fitted or top-dose-only effect; inactive = no such curve, though single readings can be large or run the other way.", "data": [{"tested_on": "Zika virus NS2B-NS3 protease (unlinked complex)", "assay": "Primary screen GU Rhodamine qHTS for Zika virus inhibitors: Unlinked NS2B-NS3 protease assay (AID 1347159); note: nearly all actives have a fitted effect of over 60% in size", "conditions": "Recombinant ZIKV NS2B-NS3 protease, Rhodamine110 substrate fluorescence; series mostly up to 107 µM", "in_short": "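Compounds, tested up to 114 microM, were incubated for 15 minutes with 25 nM unlinked NS2B-NS3 protease at pH 8.0. Cleavage of 1.5 microM Rhodamine110 substrate was then followed by fluorescence for 15 minutes.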", "values": [{"smiles": "OC[C@@]1(O)CO[C@H](OC[C@H]2O[C@@H](OC(CCCCc3ccc(O)cc3)CCc3ccc(O)cc3)[C@H](O)[C@@H](O)[C@@H]2O)[C@@H]1O", "note": "(some centres undefined)", "Potency": "inactive"}, {"smiles": "CC12CC34CC(O)C5C(CO)(CO)CC(=O)CC5(C)C3CC1C2C4", "note": "(centres undefined)", "Potency": "inactive"}, {"smiles": "NCCCCN(Cc1nc2ccccc2[nH]1)[C@H]1CCCc2cccnc21", "Potency": "inactive"}, {"smiles": "CC1(C)CC[C@]2(C(=O)O)CC[C@]3(C)C(=CCC4[C@@]5(C)C[C@@H](O)[C@H](O)[C@](C)(CO)C5CC[C@]43C)[C@@H]2[C@@H]1O", "note": "(some centres undefined)", "Potency": "inactive"}, {"smiles": "CC1C2=CC(=O)OC2(O)CC2C1C(OC(=O)c1ccccc1)C(OC(=O)c1ccccc1)C1(O)C2(C)CCC(O)C1(C)C(=O)O", "note": "(centres undefined)", "Potency": "inactive"}, {"smiles": "C/C=C(/C)C(=O)O[C@H]1C[C@]2(C)O[C@@H]2[C@@H](OC(C)=O)[C@@]2(C)CC[C@@](O)(C(C)C)[C@H]12", "Potency": "inactive"}, {"smiles": "O=C(O)Cc1cn([C@@H]2OC[C@@H](O[C@@H]3O[C@H](CO)[C@@H](O)[C@H](O)[C@H]3O)[C@H](O)[C@H]2O[C@@H]2O[C@H](CO)[C@@H](O)[C@H](O)[C@H]2O)c2ccccc12", "Potency": "inactive"}, {"smiles": "COC(=O)[C@@H](NC(=O)[C@H](CC(C)C)NC(=O)N(Cc1ccccc1)C[C@@H](O)[C@H](Cc1ccccc1)NC(=O)OC(C)(C)C)C(C)C", "activity change, negative = inhibition": "14.8% [at 19.1 µM]"}, {"smiles": "C[C@H]1/C=C/C=C/C=C/C=C/C=C/[C@@H](O)[C@H](C(=O)O)[C@H](O)C[C@H](O)CCC[C@H](O)C[C@H](O)C[C@H](O)[C@@H](C)C(=O)O[C@@H]1C", "Potency": "inactive"}]}]}
